Compound activity deposited in PubChem by The Scripps Research Institute Molecular Screening Center.
ssDAF-12 act: activates DAF-12 receptor from parasite S. stercoralis. hit rate 1% among 370,000. HEK293 ssDAF-12/GRIP1 lit1-tk-luc reporter, luminescence; % of 3 µM dafachronic acid response. activation, % at 6.8 µM. AID 652126;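 active = activation above the mean over all tested compounds plus 3 SD, cut at about 0.9% in these data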
FXN GAA850 act: frataxin GAA850 promoter activation. HEK293 lucGAA850 FXN promoter luciferase reporter, 24 h; percent of 10 µM SAHA response. hit rate 0.56% among 360,000. activation, % at 6 µM. AID 540364;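 active = activation above the average of all compounds screened plus 3 SD, cutoff fixed separately per campaign, cut at about 7.5% in these data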
hcDAF-12 act: H. contortus DAF-12 activation, primary screen. hit rate 1.4% among 370,000. HEK293 hcDAF-12 lit1-tk-luc reporter, luminescence; 0% DMSO, 100% Δ7-dafachronic acid. activation, % at 6.8 µM;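 active = activation above the mean of all tested compounds plus 3 SD, cut at about 5.5% in these data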
DAX1 inh-1: inhibitors of DAX1 repression of SF-1 activated StAR promoter; HEK293T StAR-luciferase reporter, SF-1/DAX-1 repression relief; inhibition, % at 6.8 µM; hit rate 1.1% among 370,000; AID 652010;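 active = inhibition above the mean over all tested compounds plus 3 SD, cut at about 3.6% in these data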;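 also: higher inhibition means more luminescence from relief of DAX-1 repression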
hgDAF12 agonist: hgDAF-12 agonism, primary luciferase screen | HEK293 GAL4-hgDAF12 UAS-luciferase reporter, agonist luminescence; normalized to butyrate control | AID 687014 | activation, % at 6.8 µM | hit rate 1.8% among 370,000;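 active = activation above a cutoff set at the mean of all screened compounds plus 3 SD, cut at about 10% in these data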
DAX1 inh-2: inhibitors of human orphan nuclear receptor DAX1 (NR0B1); HEK293 Gal4-DAX1 luciferase reporter, luminescence; inhibition, % at 6.75 µM; hit rate 0.99% among 340,000; AID 504766;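 active = inhibition above the mean over all tested compounds plus 3 SD, cut at about 4.2% in these data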;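 also: inhibition shows as a rise in luminescence from relieved DAX1 repression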
Target sequence (P51843 207-470 limits assumed): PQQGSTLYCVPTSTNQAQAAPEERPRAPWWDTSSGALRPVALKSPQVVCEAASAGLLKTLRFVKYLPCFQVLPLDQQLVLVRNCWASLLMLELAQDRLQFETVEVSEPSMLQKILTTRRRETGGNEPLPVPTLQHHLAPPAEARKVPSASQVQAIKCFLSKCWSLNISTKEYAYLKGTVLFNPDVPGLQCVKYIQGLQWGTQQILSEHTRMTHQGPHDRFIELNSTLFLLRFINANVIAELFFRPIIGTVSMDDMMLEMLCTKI
GAA30 counter: activates GAA30 frataxin promoter, counter-screen for GAA850 activators; shares compounds with FXN GAA850 act; HEK293 lucGAA30 FXN promoter luciferase, 24 h; DMSO = 0%, 5 µM ipriflavone = 100%; activation, % at 6 µM; hit rate 66% among 1,900; AID 588350;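 active = mean activation above the mean of solvent-only control wells plus 3 SD, cut at about 22% in these data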;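 also: counterscreen of GAA850 promoter hits where activity marks nonselective or luminescence artifacts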
FXN GAA850 conf: GAA850 FXN promoter activation confirmation; hit rate 86% among 1,900; activation, % at 6 µM; HEK293 lucGAA850 FXN promoter luciferase reporter, 24 h; 100% = activation by SAHA; shares compounds with FXN GAA850 act; AID 588351;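 active = mean activation above a set limit taken from the primary screen, cut at about 8% in these data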
DAX1 inh confirm: NR0B1 (human) inhibition, confirmation; inhibition, % at 6.8 µM; hit rate 87% among 2,400; shares compounds with DAX1 inh-1; HEK293T StAR-promoter luciferase reporter, SF-1/DAX-1 repression;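 active = inhibition above the average of every tested compound plus 3 SD, cut at about 3.8% in these data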;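 also: active compounds raise luminescence by relieving repression of the StAR reporter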
Target sequence (P51843 whole entry, looked up): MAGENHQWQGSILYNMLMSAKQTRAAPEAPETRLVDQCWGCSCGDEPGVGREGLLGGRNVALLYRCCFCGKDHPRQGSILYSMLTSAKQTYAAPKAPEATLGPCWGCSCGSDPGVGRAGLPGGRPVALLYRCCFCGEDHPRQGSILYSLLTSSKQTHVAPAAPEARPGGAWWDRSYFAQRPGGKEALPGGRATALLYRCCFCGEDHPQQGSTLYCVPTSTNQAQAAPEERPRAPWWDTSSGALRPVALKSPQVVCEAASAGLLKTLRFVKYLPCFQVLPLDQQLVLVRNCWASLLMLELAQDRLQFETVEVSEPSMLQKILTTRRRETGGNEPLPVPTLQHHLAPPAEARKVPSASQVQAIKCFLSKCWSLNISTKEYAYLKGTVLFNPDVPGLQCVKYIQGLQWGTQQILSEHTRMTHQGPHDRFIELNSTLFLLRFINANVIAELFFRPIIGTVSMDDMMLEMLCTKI
SF1 AF2mut Luc: nonselective inhibitor or artifact in SF-1 mutant DAX1 counter-screen; shares compounds with DAX1 inh-1; HEK293 StAR-luciferase, SF-1 AF2 mutant, luminescence; inhibition, % at 6.8 µM; hit rate 78% among 2,400;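 active = inhibition above the mean of all tested compounds plus 3 SD, cut at about 3% in these data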
Large screens that a line does not name were inactive (follow-up assays come after a bar, where shown). Most compounds without a hit are left out; they make up all but 4.5% or so of the library.

Cc1ccc(NCC(=O)N/N=C\C(Br)=C\c2ccccc2)cc1	FXN GAA850 act 13.3 | GAA30 counter inactive | FXN GAA850 conf 10.7
CC[C@]12c3[nH]c4ccc(OC)cc4c3CCN1C(=O)C(CC(=O)NCC13CC4CC(CC(C4)C1)C3)C[C@@H]2C(=O)N1CCN(C(=O)C2CC2)CC1 (stereo partly specified)	FXN GAA850 act 15 | GAA30 counter 23 | FXN GAA850 conf 15
COc1cc2c(cc1OC)C1=C(C#N)CC/C(=N\S(=O)(=O)c3cccc(Cl)c3)N1CC2	FXN GAA850 act 8.2 | GAA30 counter 27 | FXN GAA850 conf 14
O=C(N/N=C/c1ccc(OC(=O)c2ccccc2Cl)cc1)c1ccccn1	none (no result: ssDAF-12 act, hcDAF-12 act, DAX1 inh-1, hgDAF12 agonist)
CN(C)c1cccc2c1c(NC(=O)c1ccc(F)cc1)nn2C	none
O=C(Nc1ccccc1[N+](=O)[O-])C1=C(O)CCn2c1nc1ccccc12	FXN GAA850 act 9.2 | GAA30 counter inactive | FXN GAA850 conf 16
COc1ccccc1Cc1c(-c2cccc(Cl)c2)nc2ccc(Br)cn12	none (no result: FXN GAA850 act, DAX1 inh-2)
Cc1ccc2c(C)c(C(=O)Nc3ccc(S(=O)(=O)Nc4onc(C)c4C)cc3)oc2c1	none
O=C(NCCc1c[nH]c2ccccc12)OCc1cn(Cc2ccccc2F)nn1	none (no result: FXN GAA850 act, DAX1 inh-2)
CC(C(=O)O)n1nc(-c2ccccc2)c2ccccc21 (stereo unspecified)	none
Cc1cc(NC(=O)NC(=O)c2cccc(OC(F)(F)C(F)F)c2)n[nH]1	none
COC(=O)[C@]12CCCCC=C1N(Cc1ccc(OC)cc1)C(=O)[C@@H]2CC(=O)N1CCN(C(=O)C2CC2)CC1	none (no result: FXN GAA850 act, DAX1 inh-2)
O=C(Nc1ccc(Cl)cc1)c1ccc2c(=O)n3c(nc2c1)CCCCC3	FXN GAA850 act 18.0 | GAA30 counter 62.8 | FXN GAA850 conf 24.8
O=c1c(Cc2c(F)cccc2Cl)c(O)ccn1Cc1ccc(F)cc1	none
Cc1csc(NC(=O)CSc2nc3sc(C)c(C)c3c(=O)[nH]2)n1	none
O=C(O)/C=C/c1ccc(O)c(O)c1	none
O=C(OC(C(=O)Nc1ccc(Cl)cc1C(F)(F)F)c1ccccc1)c1c(Cl)cccc1Cl (stereo unspecified)	FXN GAA850 act 11 | GAA30 counter inactive | FXN GAA850 conf 11
NC(=O)[C@@H]1CCCN1C(=O)c1ccc2oc(CCc3ccccc3)nc2c1	FXN GAA850 act 7.8, DAX1 inh-1 3.6 | GAA30 counter 74 | FXN GAA850 conf 31
COc1cccc(/C=C2\CC3(OC(=O)C(C)(C)C)CCCN2C3)c1 (stereo unspecified)	none (no result: FXN GAA850 act, DAX1 inh-2)
O=c1[nH]c2ccccc2c2cn(-c3ccccc3)nc12	FXN GAA850 act 8.8 | GAA30 counter 112 | FXN GAA850 conf 46
Nc1ccc(C#Cc2ccc3c(=O)c4ccccc4oc3c2)cc1	none
Cc1ccc(S(=O)(=O)N2CCC(=O)N(CCOC(=O)Nc3cccc(Cl)c3)CC2)cc1	FXN GAA850 act 9.4 | GAA30 counter 41.9 | FXN GAA850 conf 18.6
O=C(N/N=C/C(Br)=C/c1ccccc1)C1CC1	FXN GAA850 act 8.2 | GAA30 counter 80.8 | FXN GAA850 conf 31.5
Cc1c(CCOC(=O)CC23CC4CC(CC(C)(C4)C2)C3)sc[n+]1CC(=O)c1ccccc1	FXN GAA850 act 9.7 | GAA30 counter inactive | FXN GAA850 conf 14
COC(=O)c1ccc(CSC(=N)N)o1	FXN GAA850 act 8.5 | GAA30 counter 31 | FXN GAA850 conf 13
O=C(Cc1cccs1)NCc1ccccc1Br	none
COc1cc2c(cc1OC)-c1nnc(-c3cccs3)n1C(C)(C)C2	FXN GAA850 act 13 | GAA30 counter inactive | FXN GAA850 conf 8.2
Oc1sc(C=Nc2ccccc2)c2ccccc12	FXN GAA850 act 8.2 | GAA30 counter 124.9 | FXN GAA850 conf 42.1
Cc1c[nH]c2cccc(-c3ccccc3)c12	none (no result: FXN GAA850 act, DAX1 inh-2)
CCN(C(=O)c1ccco1)c1nc(-c2ccc(OC)cc2)cs1	FXN GAA850 act 8.3 | GAA30 counter 110.5 | FXN GAA850 conf 37.4
C[C@H]1[C@H](c2ccccc2)Oc2cccc(NCCc3ccccc3)c2S(=O)(=O)N1Cc1cccc(Cl)c1	none (no result: FXN GAA850 act, DAX1 inh-2)
O=C(Nc1ccc(Cl)c(Cl)c1)C1=Cc2ccccc2OC1	FXN GAA850 act 9.1 | GAA30 counter 85.9 | FXN GAA850 conf 34.5
Clc1nc(-c2cccnc2)nc2scc(-c3ccccc3)c12	FXN GAA850 act 8.1 | GAA30 counter 97 | FXN GAA850 conf 31
COc1ccc(S(=O)(=O)N2CCOCC2)cc1NC(=O)CSc1ccccc1	none
COC(=O)[C@]12C[C@H](CC(=O)N3CCN(C(=O)c4ccco4)CC3)C(=O)N(CCc3ccc(OC)c(OC)c3)C1=C[C@H](COCc1ccccc1)O[C@@H]2C	none (no result: FXN GAA850 act, DAX1 inh-2)
O=C(Cc1nnc(NC(=O)c2ccccc2)s1)N/N=C/c1cccc(O)c1	none
COc1ccc(-c2csc(N3C(=N)SCC3=O)n2)cc1	FXN GAA850 act 10.4, hcDAF-12 act 6.4, DAX1 inh-1 6.9, hgDAF12 agonist 13.1 | GAA30 counter 95.8 | FXN GAA850 conf 28.4 | DAX1 inh confirm 16.3 | SF1 AF2mut Luc 7.4
CC(=O)c1ccc(/C=C/c2nc3ccccc3n2C)o1	none (no result: DAX1 inh-2)
CC(=O)c1ccc(NC(=S)NCCc2ccc(S(N)(=O)=O)cc2)cc1	none
CCc1ccc2c(c1)/C(=C/C(=O)c1cccs1)C(=O)N2	none
Cc1cccc(C)c1N1C(=O)c2ccccc2NC(=O)C1C(=O)NCCc1ccccc1 (stereo unspecified)	none (no result: FXN GAA850 act, DAX1 inh-2)
CSC(C1CCCC1)n1nnc2ccccc21 (stereo unspecified)	none
O=[N+]([O-])c1ccc(S(=O)(=O)c2cccc(C(F)(F)F)c2)nc1	FXN GAA850 act 14 (no result: ssDAF-12 act, hcDAF-12 act, DAX1 inh-1, hgDAF12 agonist) | GAA30 counter inactive | FXN GAA850 conf inactive
O=C(NCCCn1ccnc1)c1cc2cc([N+](=O)[O-])ccc2oc1=O	FXN GAA850 act 12, DAX1 inh-2 4.2 | GAA30 counter inactive | FXN GAA850 conf inactive
CCOC(=O)c1sc(=NC(=O)c2cc(OC)c(OC)c(OC)c2)n(C)c1C	none
CCCOC(=O)c1c(N)sc(C(=O)OCC)c1C	FXN GAA850 act 14 | GAA30 counter 64 | FXN GAA850 conf 25
CCN(CC)c1c2c(nc3ncnn13)CCCC2	none (no result: FXN GAA850 act, DAX1 inh-2)
COc1ccc(C2=Nc3ccccc3N(C(=O)c3ccc4c(c3)OCO4)C2C(=O)NCc2ccccc2)cc1 (stereo unspecified)	none (no result: FXN GAA850 act, DAX1 inh-2)
